Assay results as given in the supplement of paper PMC6555819.

Assays:
Assay in all cases: PBM binding z-score (relative to random genomic background probes); higher = stronger binding; sequences stand for … in GC…GCGATTGACAGCGTAGAATGAAGG
[1] = system: FXR:RXRa (NR concentration 270 nM, RXRa partner concentration 90 nM)
Summary of the method: (§1)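 The probes on custom Agilent 4×180K protein-binding microarrays were double-stranded, with 34-nt variable regions bearing direct-repeat seeds, single-nucleotide variants, half-site ablations and random human genomic background sequences. Incubation lasted 1 h with ligand-free nuclear receptor dimers in PBS pH 7.4, 2% milk, 0.02% Triton X-100, 1 mM DTT, 0.2 mg/mL BSA and 0.4 mg/ml salmon testes DNA. Antibodies against each partner (one per run) detected bound dimers, and fluorescence scans were regression-normalized. Binding z-scores take the random background probes as reference.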

[2] = system: LXRa:RXRa (NR concentration 270 nM, RXRa partner concentration 90 nM)
Summary of the method: as §1

[3] = system: LXRa homodimer (NR concentration 270 nM)
Summary of the method: as §1

[4] = system: LXRb:RXRa (NR concentration 270 nM, RXRa partner concentration 90 nM)
Summary of the method: as §1

[5] = system: LXRb homodimer (NR concentration 270 nM)
Summary of the method: as §1

[6] = system: PPARa:RXRa (NR concentration 270 nM, RXRa partner concentration 90 nM)
Summary of the method: as §1

[7] = system: PPARg:RXRa (NR concentration 180 nM, RXRa partner concentration 90 nM)
Summary of the method: as §1

[8] = system: PPARg:RXRa 270nM:90nM, anti-RXR (NR concentration 270 nM, RXRa partner concentration 90 nM)
Summary of the method: as §1

[9] = system: PPARg:RXRa 30nM:10nM, anti-RXR (NR concentration 30 nM, RXRa partner concentration 10 nM)
Summary of the method: as §1

[10] = system: PPARg:RXRa 90nM:30nM, anti-RXR (NR concentration 90 nM, RXRa partner concentration 30 nM)
Summary of the method: as §1

[11] = system: PPARg:RXRa DBDmut IVT, anti-RXR (DBD mutation: RXRa K156A/R161A, NR concentration 270 nM, RXRa partner concentration 90 nM)
Summary of the method: as §1

[12] = system: PPARg:RXRa IVT, anti-PPARg (NR concentration 270 nM, RXRa partner concentration 90 nM)
Summary of the method: as §1

[13] = system: PPARg DBDmut:RXRa IVT, anti-PPARg (DBD mutation: PPARg1 K132A/R137A, NR concentration 270 nM, RXRa partner concentration 90 nM)
Summary of the method: as §1

[14] = system: PPARg DBDmut IVT, anti-PPARg (DBD mutation: PPARg1 K132A/R137A, NR concentration 270 nM)
Summary of the method: as §1

[15] = system: PPARg homodimer (NR concentration 180 nM)
Summary of the method: as §1

[16] = system: PXR:RXRa (NR concentration 270 nM, RXRa partner concentration 90 nM)
Summary of the method: as §1

[17] = system: PXR homodimer (NR concentration 270 nM)
Summary of the method: as §1

[18] = system: RARa:RXR (NR concentration 270 nM, RXRa partner concentration 90 nM)
Summary of the method: as §1

[19] = system: RARa homodimer (NR concentration 270 nM)
Summary of the method: as §1

[20] = system: RARb:RXRa (NR concentration 270 nM, RXRa partner concentration 90 nM)
Summary of the method: as §1

Sequence	PBM binding z-score [1]	PBM binding z-score [2]	PBM binding z-score [3]	PBM binding z-score [4]	PBM binding z-score [5]	PBM binding z-score [6]	PBM binding z-score [7]	PBM binding z-score [8]	PBM binding z-score [9]	PBM binding z-score [10]	PBM binding z-score [11]	PBM binding z-score [12]	PBM binding z-score [13]	PBM binding z-score [14]	PBM binding z-score [15]	PBM binding z-score [16]	PBM binding z-score [17]	PBM binding z-score [18]	PBM binding z-score [19]	PBM binding z-score [20]
GCCGCTAGGTCAGGTTGGTCAGCTAACGGGTACG	1.23	0.593	-0.167	0.545	-0.194	1.41	0.278	0.955	-0.607	0.0187	2.34	1.64	-0.905	-1.32	0.576	0.356	-0.526	0.716	-0.74	3.27
CCCGACAGGTGAGAAGGTAACTCAGCCTCGATTA	-0.0059	0.3	0.072	0.291	-0.434	0.726	0.396	0.584	-0.2	0.0512	0.828	0.811	-0.905	-0.776	0.497	-0.281	-0.233	-0.0407	0.0144	0.749
GCTAGCAGGCCATTTGGGTCAGTCAATGACGGGC	-0.0631	-0.302	-0.489	-0.399	-1.6	0.666	0.221	-0.137	-0.663	-0.371	1.4	1.05	-0.511	-1.16	-0.0651	-0.047	0.065	0.213	-1.59	1.12
CCTATTAGTTGACCATAAGCGCAACCGAAGCTCG	0.497	0.827	0.899	1.04	1.41	0.528	0.326	0.456	0.0964	0.123	0.822	0.118	1.15	0.388	2.28	0.436	1.11	0.706	2.45	0.701
TCTATTAGTTGATTAGGGCAACCGTAACAGCGGA	0.375	0.299	0.215	0.508	0.657	1.05	0.178	2.01	3.91	2.77	2.24	1.65	0.987	1.87	0.942	0.413	0.434	0.681	1.18	0.877
ATCTCTAGGTAAGACTCAGTTCAGTAAAGAACGC	0.34	0.725	0.918	0.419	0.923	0.152	0.102	0.669	0.474	0.414	1.94	1.31	0.584	0.972	0.82	1.24	1.74	0.263	1.3	0.396
CCCTACGGGTCACGAGGTTATAGCACGACGAGCG	6.43	4.68	0.337	4.01	-0.522	5.71	6.58	6.23	2.52	4.88	2.05	4.19	0.401	0.144	2.51	4.57	0.609	5.9	1.28	4.36
CCTAGCAGCCCAATCTGGGTCACTCAAGGCTTGA	0.0445	0.132	-0.399	0.523	-0.695	2.93	1.6	1.71	-0.36	1.1	3.69	4.29	-0.334	-0.918	0.624	0.268	-0.803	1.12	-0.169	0.878
ATATGTAGGTTAAGGGCCATTCAGGTTGGTTCGC	0.756	0.989	0.305	0.911	0.0829	4.43	7.86	7.32	6.65	7.62	7.52	6.88	2.91	2.4	1.27	0.874	0.768	0.938	0.601	1.5
AGAACGAGGGCAATGAGTTGATAGCACGGGTGGC	0.227	0.258	-0.336	-0.187	-0.464	1.14	1.4	0.948	0.0396	0.43	3.48	2.48	0.306	0.0167	0.0111	1.54	2.95	0.443	0.212	2.04
TCTCGCAGGACACGAAGGTCAGAGCTTTCCAGAG	1.36	1.16	0.275	1.43	-0.948	1.92	0.556	1.75	1.75	1.74	1.49	0.67	-1.01	-1.42	0.787	1.44	-0.0691	1.81	-0.422	2.74
CTCGAAAGGTCGTGCTCAGGTGATTATACCAAAC	4.98	4.19	0.561	3.64	0.429	4.83	2.63	3.52	0.939	2.35	0.733	1.72	1.57	0.403	2.1	3.55	0.276	4.32	0.268	3.86
ACTCGCAGGCCAAGTTTGGGTCACTCAAACAAAG	0.277	0.222	-0.578	0.571	-0.644	1.39	-0.313	0.179	-0.845	-0.263	0.227	0.485	-0.206	-0.189	0.897	0.84	-0.477	1.47	-0.257	1.89
ATCTCTAGGTTAGACTCAGTTCAGTGAAGAACGC	1	1.74	1.7	1.12	1.27	0.772	0.251	0.742	0.423	0.508	3.38	2.14	1.55	1.36	1.63	2.69	2.69	1.13	2.42	1.53
AGTCAAACTTCACTAGGTAACGTAAGATTCAGCT	-0.0326	-0.0348	-0.0758	0.0812	0.248	0.271	0.504	0.268	0.187	0.101	1.97	2.66	0.854	1.24	0.579	-0.238	0.241	-0.00905	-0.136	0.174
